Compounds with a hit are over-represented: about 9.2% of the library has one in this group of screens.
SMN2 splice up = qHTS Assay for Enhancers of SMN2 Splice Variant Expression. HEK293 SMN2-luciferase splicing reporter, luminescence, 30-36 h. Potency, µM (highest dose often 46.1 µM), for the others: at the top dose activity change, positive = activation, usual class: activators. hit rate 2.8% among 210,000; further: % of control where 0% means no effect; nearly all actives have a fitted effect of over 55% in size
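HEK293 cells carry an SMN2 minigene-luciferase reporter in which exon 7 inclusion puts luciferase in frame. Cells were seeded at 2000 cells/well, attached for 10-12 hours, then exposed to compounds for 30-36 hours at 37C before ONE-Glo luminescence.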
ELG1 genotox = qHTS screen for small molecules that induce genotoxicity in human embryonic kidney (HEK293T) cells expressing luciferase-tagged ELG1 | HEK293T ELG1-luciferase reporter, luminescence, 16 h | Potency, µM (series often up to 46 µM), inactives show top-dose activity change, positive = activation, most hits filed as activators | hit rate 1.3% among 330,000 | AID 504466, 2011; further: % of control where 0% means no effect; nearly all actives have a fitted effect of over 60% in size
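Genotoxicity was scored as increased ELG1-luciferase reporter signal, measured by ONE-Glo luminescence (30 min, room temperature). Compound or vehicle exposure of the HEK293T reporter cells lasted 16 hr at 37°C.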
FLuc counter = qHTS profiling assay for firefly luciferase inhibitor/activator using purifed enzyme and Km concentrations of substrates (counterscreen for miR-21 project); Luciferin 4-monooxygenase (Photinus pyralis), P08659; purified FLuc, Km substrates, luminescence inhibition; Potency, µM (series often up to 57.5 µM), without a hit: at the highest dose activity change, negative = inhibition, most hits filed as inhibitors; hit rate 6.9% among 360,000;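 further: plate controls were vehicle for no effect and reference inhibitor for full effect; nearly all actives have a fitted effect of over 55% in size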
Target sequence (P08659 whole entry, looked up): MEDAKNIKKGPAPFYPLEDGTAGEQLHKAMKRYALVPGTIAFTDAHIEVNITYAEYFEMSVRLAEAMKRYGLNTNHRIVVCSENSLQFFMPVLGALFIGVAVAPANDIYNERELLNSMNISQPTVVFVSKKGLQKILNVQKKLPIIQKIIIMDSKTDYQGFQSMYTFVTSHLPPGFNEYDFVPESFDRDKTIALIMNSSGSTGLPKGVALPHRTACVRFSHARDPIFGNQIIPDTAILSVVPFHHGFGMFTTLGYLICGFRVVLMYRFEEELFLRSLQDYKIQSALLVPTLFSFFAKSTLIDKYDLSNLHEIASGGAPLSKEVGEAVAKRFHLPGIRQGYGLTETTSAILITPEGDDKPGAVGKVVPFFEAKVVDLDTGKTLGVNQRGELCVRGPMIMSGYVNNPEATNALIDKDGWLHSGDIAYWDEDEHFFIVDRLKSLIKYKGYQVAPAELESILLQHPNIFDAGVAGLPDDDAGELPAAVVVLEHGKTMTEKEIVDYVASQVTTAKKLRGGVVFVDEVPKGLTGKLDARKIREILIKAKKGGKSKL
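Purified P. pyralis luciferase (10nM final) with 10uM D-luciferin and 10uM ATP (Km levels) in 50mM Tris acetate pH 7.5, 10mM Mg acetate, 0.01% Tween-20, 0.05% BSA; qHTS 6-point titration, ~60 µM downward; luminescence read.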
Rab9 prom act = qHTS Assay for Rab9 Promoter Activators; Huh7 Rab9 promoter-luciferase reporter, luminescence, 24 h; Potency, µM (doses to about 9.22 µM), for the others: top-dose activation, negative = inhibition, usual class: activators; hit rate 2.8% among 320,000; AID 485297, 2010; further: % of control where 0% means no effect; nearly all actives have a fitted effect of over 60% in size
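Luminescence read-out: Huh7 cells stably expressing Rab9-luciferase, treated 24 h with compound at 37 °C, then lysed with luciferase reagent for 10 min at ambient before reading.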
ELG1 DNA repair = qHTS screen for small molecules that inhibit ELG1-dependent DNA repair in human embryonic kidney (HEK293T) cells expressing luciferase-tagged ELG1; HEK293T ELG1-luciferase reporter, luminescence, 16 h; DNA damage induced by 5-fluorouridine; Potency, µM (doses to about 46.1 µM), inactives show top-dose activity change, negative = inhibition, hits mostly inhibitors; hit rate 2.3% among 330,000; further: on the % scale 0 is the no-effect control and ±100 the full control effect; nearly all actives have a fitted effect of over 55% in size
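Overnight (16 hr) co-exposure of 2,000 cells/well to 5-fluorouridine and compound at 37 °C preceded detection. Luciferase was quantified via ONE-Glo luminescence; loss of signal denotes inhibition.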
NPC1 promoter act = qHTS Assay for NPC1 Promoter Activators. hit rate 2.4% among 320,000. Potency, µM (titrated, usually from 9.22 µM), without a hit: at the highest dose activation, usual class: activators. Huh7 NPC1 promoter luciferase reporter, 24 h. AID 485313, 2010; further: % of control where 0% means no effect; nearly all actives have a fitted effect of over 60% in size
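Readout is luciferase luminescence, reflecting NPC1 promoter activation in stably transfected Huh7 cells after 24 h compound exposure at 37 °C in reduced-serum medium with 10% FBS.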
* marks the source's active call; other numbers are inactive results; ? = inconclusive; . = no result given; [ ] = remark or other dose. The call rests on the fitted dose curve; in most records, active means well fitted curve in the direction sought with a large enough effect; inconclusive means small, poorly fitted or top-dose-only effect, or another doubt; inactive means no such curve, though single readings can be large; an effect the other way counts as inactive or inconclusive. Potency means the concentration at half of the fitted maximal effect.

SMILES	SMN2 splice up	ELG1 genotox	FLuc counter	Rab9 prom act	ELG1 DNA repair	NPC1 promoter act
O=C1c2ccccc2-c2c1nc1c([n+]2[O-])CCCC1	26%	?	1%	3.5µM*	?	25%
CN[C@H]1C[C@H]2O[C@@](C)([C@H]1OC)n1c3ccccc3c3c4c(c5c6ccccc6n2c5c31)C(=O)NC4	-97%	-16%	-6%	-37%	0.52µM*	-43%
NC(=O)c1cccc(-c2cccc(OC(=O)NC3CCCCC3)c2)c1	.	11%	?	0%	?	0%
NC(Cc1ccccc1)c1nc2ccccc2[nH]1 (stereo unspecified)	.	10%	?	13%	?	18%
C[C@@H](O)CN(CCN(C[C@@H](C)O)C[C@@H](C)O)C[C@@H](C)O.O=[N+]([O-])O.[Cu]	-14%[9.22 µM]	.	.	.	.	.
O=C1/C(=C\c2ccc([N+](=O)[O-])cc2)N2CCC1CC2	-17%	0%	2%	2%	19%	-3%
Cc1cc[c]([Sb]2[O]C([C@H](O)[C@H](O)C(=O)O)[C@@H](CO)[O]2)cc1 (stereo partly specified)	3%[9.22 µM]	.	.	.	.	.
CC(Cc1ccccc1)NC(=O)c1ccc(N)cc1 (stereo unspecified)	.	?	21µM*	3.5µM*	?	3.2µM*
CCOP(=O)(OCC)c1nc(-c2ccc(Cl)cc2)oc1NCc1ccccc1	-6%	-6%	-2%	0%	23µM*	-5%
CCN(CC)C(=O)Oc1ccc2cc(Br)ccc2c1	2%	?	21µM*	22%	?	8%
N=C(N)n1cc(/C=N\N=C(N)N)cn1	-21%[9.22 µM]	.	.	.	.	.
O=C1N=C(N2CCCCC2)SC1=C1CCCCC1	29%	16µM*	13µM*	2.8µM*	?	?
CC1=C/C(=N\NC(=S)NCCc2ccccc2)CC(C)(C)C1	?	13%	21µM*	29%	?	25%
CN(C)CCCc1c[nH]c2ccccc12	-17%[9.22 µM]	.	.	.	.	.
COc1ccc(C(=O)Nc2cc(Cl)ccc2C(=O)O)cc1	.	6%	15µM*	16%	?	13%
CCC(C)NC(=O)c1c(N)n(CCCOC)c2nc3ccccc3nc12 (stereo unspecified)	-7%	-2%	0%	-5%	16µM*	-1%
OCC[n+]1c2ccccc2nc2ccc(N3CCOCC3)cc21	.	-10%	27µM*	-4%	23µM*	-3%
O=C(c1ccccc1)c1ccc(N=Nc2c(O)[nH]c(=O)[nH]c2=O)cc1	3%	12%	1%	?	18%	-9%
CC(=O)C1=NOC(CNc2ncc(C(F)(F)F)cc2Cl)C1 (stereo unspecified)	18%	?	27µM*	?	?	18%
COc1cc(OC)cc(C(=O)NC(=S)N2C[C@H]3C[C@H](C2)c2cccc(=O)n2C3)c1	.	4%	2%	-3%	-15%	2%
COc1ccc(-c2nc3ccccc3c(=O)o2)cc1	11µM*	?	1.2µM*	?	?	?
COC(=O)C(O)(c1ccc(NC(=O)NC2CCCCC2)cc1)C(F)(F)F (stereo unspecified)	?	?	12µM*	?	?	?
c1ccc(N2CC3(CCNCC3)C2)nc1	2%	.	.	.	.	.
COc1ccc(-c2cc(C(=O)N3CCC4(CC3)OCCO4)c3ccccc3n2)cc1	.	0%	2.1µM*	?	?	26%
CC[C@]1(O)CC(O[C@@H]2CC(N(C)C)C(O)C(C)O2)c2c(cc3c(c2O)C(=O)c2c(O)cccc2C3=O)C1C(=O)OC (stereo partly specified)	0.79µM*	.	.	.	.	.
COc1ccc(OC)c(N=Cc2c(O)n(Cc3ccccc3)c(=S)[nH]c2=O)c1	.	-6%	1%	0%	-1%	3%

Bioassay records from PubChem BioAssay.
